Compounds with a hit are over-represented: about 18% of the library has one in this group of screens.
CtBP-E1A blk: CtBP/E1A binding inhibition | AlphaScreen GST-E1A/His-CtBP binding, 1536-well; active compounds read low | activity change, % (concentration not given with the values) | 340,000 tested, 0.49% active | AID 651724; in the data active = activity change below about -65%; inconclusive = mostly about -30% to -63%
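Steps: dispense buffer (Tris pH 8.0, NaCl 300 mM, TCEP 1 mM, BSA, Tween 20); add 5X protein mix (GST-E1A, His-CtBP, 125 nM each); pin 23 nL compound; 2 h at 37 °C, dark; add 5X beads (50 ug/mL); 1 h; read.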
IL1B secr inh: inhibitors of inflammasome signaling (IL-1 beta secretion). activity change, % at 57.5 µM. THP-1 LPS/ATP IL-1B secretion, AlphaLISA, 16 h; active compounds read low. AID 743279. 360,000 tested, 4.7% active; in the data active = activity change below about -50%; inconclusive = mostly about -30% to -49%
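THP-1 cells pretreated 1 hr with compounds (up to 57.5 uM final), then stimulated with LPS (250 ng/mL final) plus ATP (1.25 mM final); secreted IL-1B measured by AlphaLISA after 16 hr, decreased signal indicating inhibition.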
TDP1 block: TDP1 (human) enzyme inhibition. 350,000 tested, 0.28% active. Potency, µM (series often up to 130 µM), without a hit: at the top dose activity change, negative = inhibition, actives largely listed as inhibitors. recombinant TDP1, AlphaScreen DNA substrate cleavage; note: potency is the fitted concentration of half-maximal effect; nearly all actives have a fitted effect of over 40% in size
Target sequence (Q9NUW8 whole entry, looked up): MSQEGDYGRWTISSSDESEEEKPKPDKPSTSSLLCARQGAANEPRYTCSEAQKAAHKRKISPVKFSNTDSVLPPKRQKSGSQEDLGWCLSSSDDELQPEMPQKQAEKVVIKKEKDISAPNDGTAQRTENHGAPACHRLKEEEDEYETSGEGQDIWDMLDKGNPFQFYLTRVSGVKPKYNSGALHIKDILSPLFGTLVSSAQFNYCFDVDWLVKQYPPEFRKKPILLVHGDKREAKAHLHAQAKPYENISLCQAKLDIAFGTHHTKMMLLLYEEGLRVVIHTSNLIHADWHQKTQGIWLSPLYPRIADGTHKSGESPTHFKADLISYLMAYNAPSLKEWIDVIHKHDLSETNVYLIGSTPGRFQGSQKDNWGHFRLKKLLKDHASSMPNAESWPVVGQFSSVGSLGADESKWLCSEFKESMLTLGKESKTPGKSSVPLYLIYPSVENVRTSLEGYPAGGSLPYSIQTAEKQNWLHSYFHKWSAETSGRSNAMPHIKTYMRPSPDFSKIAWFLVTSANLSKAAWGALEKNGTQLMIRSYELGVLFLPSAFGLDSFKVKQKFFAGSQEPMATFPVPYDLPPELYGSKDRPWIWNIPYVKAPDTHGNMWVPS
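Signal: AlphaScreen proximity between streptavidin donor and anti-FITC acceptor beads on intact substrate. Reaction: Tdp1 1 nM, substrate 15 nM final, 5 min RT after 15 min compound preincubation.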
TDP1 cell noCPT: qHTS for Inhibitors of human tyrosyl-DNA phosphodiesterase 1 (TDP1): qHTS in cells in absence of CPT; AID 686978, 2013; DT40 Tdp1-/- hTDP1 cells, no CPT, ATP luminescence, 48 h; 420,000 tested, 15% active; Potency, µM (series often up to 46.2 µM), without a hit: at the highest dose activity change, negative = growth inhibition, hits mostly inhibitors; note: potency is the fitted concentration of half-maximal effect; nearly all actives have a fitted effect of over 55% in size
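Readout: luminescence from CellTiter-Glo after 30 min in the dark at RT. Cells: DT40 Tdp1-/- with stable hTDP1, 400/well. Exposure: compounds alone, ≥48 hr, 37 °C.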
Six1-Eya2 blk: blocks human Six1 binding to Eya2; Q15475+O00167; AlphaScreen GST-Six1/His-Eya2 binding, biochemical; active compounds read low; activity change, % (no concentration beside the values); 360,000 tested, 0.56% active; in the data active = activity change below about -65%; inconclusive = mostly about -30% to -63%
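Homogeneous AlphaScreen proximity assay pairing GST-Six1 with His-tagged Eya2 (added as 5X mix: 250 nM and 500 nM) in 50 mM Tris pH 8.0, 300 mM NaCl, 1 mM TCEP. Glutathione donor and nickel acceptor beads; 1 h, 37 °C, dark.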
DT40 TDP1 CPT: growth inhibition of DT40 Tdp1-/-;hTDP1 cells with camptothecin (screen for TDP1 inhibitors). chicken DT40 Tdp1-/-;hTDP1 cells + 20 nM CPT, ATP luminescence, 48 h. Potency, µM (top dose mostly 46.2 µM), for the others: top-dose activity change, negative = growth inhibition, most hits filed as inhibitors. 420,000 tested, 12% active; note: potency is the fitted concentration of half-maximal effect; nearly all actives have a fitted effect of over 55% in size
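Chicken DT40 Tdp1-/- cells stably complemented with human TDP1 were seeded at 400 cells/well in medium containing 20 nM camptothecin, exposed to pin-transferred compounds, and grown at 37 °C for at least 48 hr. Viability was read as ATP luminescence.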
An asterisk follows results filed as active; i = inactive; ? = inconclusive; . = not tested or not shown; [ ] = dose if it differs, or a comment. Unless noted, calls come from the whole dose curve; as a rule, active = well fitted curve in the direction sought with a large enough effect; inconclusive = small, poorly fitted or top-dose-only effect, or another doubt; inactive = no such curve, though single readings can be large; an effect the other way counts as inactive or inconclusive. % is set by controls: 0 for no effect and ±100 for the full control effect.

SMILES	CtBP-E1A blk	IL1B secr inh	TDP1 block	TDP1 cell noCPT	Six1-Eya2 blk	DT40 TDP1 CPT
O=C(COc1ccccc1Cl)N1CCN(C(=O)c2ccco2)CC1	7	-2	2%	-9%	5	13%
COc1ccc(OCCn2cc(/C(N)=N/O)c3ccccc32)cc1	10	-57*	6%	?	-12	-17%
O=C(CCCSc1nnnn1-c1cccc2ccccc12)c1ccc(F)cc1	21	-4	4%	21µM*	15	-16%
CC1CCCCN1S(=O)(=O)c1ccc2c(c1)CCN2C(=O)C1CC1 (stereo not drawn)	-4	14	0%	-8%	2	-18%
O=c1cccc2c1c1cc[nH]c3ccc(=O)n2c31	-11	-72*	.	18µM*	?	9.2µM*
Cc1noc2ncnc(NCc3ccc(Cl)cc3)c12	.	.	3%	16µM*	.	13µM*
CC(=O)c1ccc(-c2ccc(C(=O)NC3CC(C)(C)NC(C)(C)C3)o2)cc1	-8	-56*	.	?	-18	23%
O=C(N/N=C/c1c[nH]c2ccccc12)C1COc2ccccc2O1 (stereo not drawn)	15	24	3%	13µM*	-6	10µM*
O=C(NCc1ccccc1Cl)c1ccc2c(c1)SC1=NS(=O)(=O)CCN12	.	?	6%	?	5	?
CCCCN(C=O)c1c(CC)nc2c(OCc3cc(Cl)cc(Cl)c3)cccn12	?	-21	.	?	-3	?
Nc1cccc2c1C(=O)N(C(=O)c1ccc(S(=O)(=O)N3CCCCCC3)cc1)C2=O	-3	14	0%	-10%	1	-13%
O=C(N/N=C/c1ccc(OC(=O)c2ccccc2Cl)cc1)c1cc(O)cc(O)c1	-74*	i	?	-15%	-68*	?
CN1CCN(c2nnc(-c3cccs3)c3ccccc23)CC1	-3	-54*	3%	-12%	-11	9%
O=C(NNS(=O)(=O)c1ccccc1)C1CCCCC1	-1	12	.	-6%	4	13%
CSCCNC(C)=O	.	.	4%	.	.	.
O=C(Nc1cccc([N+](=O)[O-])c1)C1C2/C=C\CCCCC21 (stereo not drawn)	9	-14	5%	?	1	?
COc1cc(C(F)(F)F)c(C(=O)N(C)Cc2cc(Cl)cc(Cl)c2)cn1	.	15	0%	15µM*	3	?
N#CCOc1ccccc1/C=C/c1nc2ccccc2c(=O)[nH]1	-7	-4	-2%	-19%	1	-30%
CCOc1ccccc1NC(=O)Cc1coc2cc(C)ccc12	9	19	-7%	?	3	-26%
CCCCCc1c(C)nc(Nc2nc(C)c3cc(OC)ccc3n2)[nH]c1=O	-5	-22	4%	16µM*	-9	13µM*
CC(C)c1cnc2c(c1SCc1cccc(C(F)(F)F)c1)c(=O)n(C)c(=O)n2C	.	.	3%	23µM*	.	?
CC(C)(C)C1CCC(=NNC(=O)CN(c2ccccc2)S(C)(=O)=O)CC1 (stereo not drawn)	3	-15	-4%	-5%	5	1%
CN(CC(=O)Nc1cccc(C#N)c1)Cc1ccc(Cl)cc1	6	10	3%	?	3	-7%
